This note sets out measurements from PubChem BioAssay.

Values without a mark were called inactive. This is one part of the list. Calls of active or inactive are those of the source.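 Rule for the calls, unless noted: active = inhibition above the hit cutoff computed for the primary STAT3 screen (cut at about 44% in these data); inactive = the rest.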

A short description of assay [1]: STAT3 reporter inhibitors, retest of hits, confirmation, U3A cells, luciferase, luminescence (AID 1265).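 Note: 0% = IL-6 plus DMSO and 100% = IL-6 plus nifuroxazide control.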 The following applies: IL-6 STAT3 luciferase reporter, at 5.7 µM, hits give high values, cell line lacks STAT1. (In general: A reporter such as luciferase makes a cellular process visible.)
A short description of assay [2]: NF-kB reporter inhibitors in human cells, confirmation, counter-screen for STAT3 inhibitor project, cell-based, HEK293T, luciferase, TNF-alpha stimulus (AID 1308;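 active = inhibition above the mean of solvent-only control wells plus 3 SD, cutoff set per campaign, cut at about 13% in these data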;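 note: 0% = TNF-alpha with DMSO and 100% = TNF-alpha with MG high control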). As to conditions: TNF-alpha induced, at 5.7 µM, hits give high values.
Assay [3] is described as follows: STAT1 reporter inhibitors, IFN-gamma induced, confirmation, counter-screen for STAT3 inhibitor project, cell-based, NIH 3T3, luciferase luminescence (AID 1317;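 active = inhibition above the mean plus 3 SD of solvent-only control wells, limit set per screening run, cut at about 16% in these data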;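 note: 0% = DMSO with IFN-gamma and 100% = nifuroxazide control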). The following applies: NIH 3T3 STAT1-luciferase reporter, at 5.7 µM, hits give high values. (The purpose of a counterscreen is to sort out artefacts and off-target activity.)
Assay [4] has as its target Oxysterols receptor LXR-beta (Homo sapiens) (UniProt P55055). The assay is described as follows: LXR agonists, Gal4 luciferase reporter, confirmation, counter-screen for hcDAF-12 agonist project, cell-based, luminescence, HEK293, H. contortus campaign (AID 743027;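 active = mean percent activation of the reporter above a cutoff set as the average over tested compounds plus their standard deviation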). As to conditions: HEK293 Gal4-LXR tk-luc reporter, 24 h, at 6.8 µM, hits give high values, normalized: DMSO 0%, positive control 100%.

Assay [5] concerns Nuclear hormone receptor DAF-12 (Haemonchus contortus). The experiment in a line: H. contortus DAF-12 receptor agonists, confirmation, cell-based, luminescence, HEK293, lit1-tk-luc, triplicate (AID 743032;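 active = mean activation across triplicate tests above the threshold derived from the earlier primary screen, cut at about 5.5% in these data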;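 note: 0% = DMSO only wells and 100% = 3 µM Δ7-dafachronic acid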). The following applies: HEK293 hcDAF-12 lit1-tk-luc reporter, at 6.8 µM, hits give high values, % of Δ7-dafachronic acid response.
Assay [6] has as its system DAF-12 nuclear receptor (Heterodera glycines), GAL4-LBD fusion. The assay is described as follows: H. glycines DAF-12 receptor agonists, confirmation, cell-based, luminescence, HEK293, GAL4-LBD fusion (AID 743050;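 active = mean activation over triplicate wells above the hit cutoff derived from the earlier primary screen, cut at about 11% in these data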;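 note: 0% = DMSO low control and 100% = 2 mM sodium butyrate high control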). The following applies: HEK293 GAL4-hgDAF12 luciferase reporter, agonist mode; at 6.8 µM; hits give high values; percent of butyrate response.
Assay [7] addresses Oxysterols receptor LXR-beta (Homo sapiens) (UniProt P55055). The assay is described as follows: LXR agonists, Gal4 luciferase reporter, confirmation, counter-screen for hgDAF-12 agonist project, cell-based, luminescence, HEK293, H. glycines campaign (AID 743051;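 active = mean activation of the triplicate above a set limit carried over from the primary screen, none filed active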). The following applies: 24 h, at 6.8 µM, hits give high values.
The target in assay [8] is Photoreceptor-specific nuclear receptor (Homo sapiens) (UniProt Q9Y5X4). The experiment in a line: NR2E3 agonist confirmation in cells, cell-based, luminescence, CHO-S two-hybrid (AID 624378;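 active = average inhibition above a cutoff equal to the mean inhibition of all tested compounds plus one SD, cut at about 70% in these data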;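 note: 0% = DMSO in NR2E3 cells and 100% = DMSO in cells lacking NR2E3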). As to conditions: CHO-S mammalian two-hybrid NR2E3-NCOR, luciferase luminescence; at 3.98 µM; hits give high values.
Photoreceptor-specific nuclear receptor (Homo sapiens), sequence (Q9Y5X4 whole entry, looked up, the tested form may be a part): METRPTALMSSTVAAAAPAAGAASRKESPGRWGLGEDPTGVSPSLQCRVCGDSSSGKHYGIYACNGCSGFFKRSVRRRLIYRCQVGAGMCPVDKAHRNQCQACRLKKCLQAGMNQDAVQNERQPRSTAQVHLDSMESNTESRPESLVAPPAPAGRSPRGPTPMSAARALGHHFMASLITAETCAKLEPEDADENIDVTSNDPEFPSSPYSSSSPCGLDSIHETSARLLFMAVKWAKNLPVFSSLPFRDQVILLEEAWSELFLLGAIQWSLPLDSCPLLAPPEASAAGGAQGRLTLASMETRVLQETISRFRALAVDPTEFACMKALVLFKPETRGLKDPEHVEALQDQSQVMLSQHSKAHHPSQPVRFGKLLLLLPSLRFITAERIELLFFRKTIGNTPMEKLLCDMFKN
A short description of assay [9]: GAL4-VP16 reporter modulators, confirmation, counter-screen for NR2E3 agonist project, cell-based, luminescence, CHO-S, high throughput (AID 624379;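 active = mean inhibition above a cutoff equal to the average over all tested compounds plus one standard deviation, cut at about 70% in these data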;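 note: luciferase from a UAS reporter driven by GAL4-VP16 transactivation; 0% = DMSO with VP16-transfected cells and 100% = DMSO with cells lacking VP16; higher means less reporter light so more repression of VP16 activity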). The following applies: CHO-S GAL4-VP16 luciferase reporter, at 3.98 µM, hits give high values.
Assay [10] in a line: Gal4-VP16 luciferase reporter inhibitors, counter-screen for COUP-TFII antagonist project, cell-based, luminescence, HEK293 (AID 687007; in the data active = inhibition above about 13%). The following applies: at 8.5 µM, hits give high values.
The target in assay [11] is COUP transcription factor 2 (Homo sapiens) (UniProt P24468). The experiment in a line: NR2F2 transcriptional activity inhibitors, confirmation, cell-based, luciferase reporter, HEK293, triplicate (AID 687008;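 active = mean inhibition over three repeats above a set limit taken from the earlier primary screen, cut at about 38% in these data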;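 note: 100% = cells given the luciferase reporter alone without the COUP-TF2 vector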). As to conditions: HEK293 NGFI-A luciferase reporter, luminescence; at 8.5 µM; hits give high values.
COUP transcription factor 2 (Homo sapiens), sequence (P24468 whole entry, looked up): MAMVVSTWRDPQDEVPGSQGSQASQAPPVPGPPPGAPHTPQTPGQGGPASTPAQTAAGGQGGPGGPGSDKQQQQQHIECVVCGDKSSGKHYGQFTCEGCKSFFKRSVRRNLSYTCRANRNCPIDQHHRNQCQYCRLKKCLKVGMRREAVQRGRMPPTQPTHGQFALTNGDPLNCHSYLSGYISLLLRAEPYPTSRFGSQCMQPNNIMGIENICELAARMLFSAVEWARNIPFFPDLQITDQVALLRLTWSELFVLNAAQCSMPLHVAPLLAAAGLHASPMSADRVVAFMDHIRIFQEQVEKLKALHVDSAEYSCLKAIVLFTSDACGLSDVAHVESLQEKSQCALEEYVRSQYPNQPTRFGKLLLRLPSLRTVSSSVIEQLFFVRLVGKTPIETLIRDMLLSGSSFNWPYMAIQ
The target in assay [12] is Galanin receptor type 2 (Homo sapiens) (UniProt O43603). The experiment in a line: GALR2 antagonists, retest of hits, confirmation, cell-based (AID 866; in the data active = inhibition above about 27%;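 note: cells stimulated with galanin at about its EC80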). As to conditions: GALR2-expressing cells, antagonist mode, at 4 µM, hits give high values.
Galanin receptor type 2 (Homo sapiens), sequence (O43603 whole entry, looked up): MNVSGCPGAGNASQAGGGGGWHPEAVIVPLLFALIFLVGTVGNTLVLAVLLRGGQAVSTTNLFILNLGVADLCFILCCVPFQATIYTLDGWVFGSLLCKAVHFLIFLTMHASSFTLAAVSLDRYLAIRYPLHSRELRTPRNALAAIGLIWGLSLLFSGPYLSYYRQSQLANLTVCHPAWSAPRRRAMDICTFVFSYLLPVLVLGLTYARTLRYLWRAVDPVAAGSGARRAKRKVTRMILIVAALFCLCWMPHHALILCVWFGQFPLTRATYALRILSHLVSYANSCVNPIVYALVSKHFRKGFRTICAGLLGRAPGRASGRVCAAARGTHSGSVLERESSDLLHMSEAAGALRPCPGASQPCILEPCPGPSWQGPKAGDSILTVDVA
Assay [13] is described as follows: inhibitors of NFAT-driven beta-lactamase reporter, confirmation, counter-screen for GALR2 antagonist project, CHO NFAT-bla cells, FRET readout (AID 867;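 active = inhibition above the mean inhibition across tested compounds plus 3 SD, cut at about 27% in these data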;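 note: 0% = 500 nM thapsigargin stimulated wells and 100% = unstimulated BSA only wells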). The following applies: thapsigargin-stimulated, at 4.2 µM, hits give high values.
The target in assay [14] is Serine protease HTRA1 (Homo sapiens) (UniProt Q92743). The experiment in a line: HTRA1 protease inhibitors, retest, confirmation, biochemical, fluorescence polarization (AID 540248;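 active = mean inhibition over three repeats above a set limit taken from the earlier primary screen, cut at about 37% in these data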;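 note: 0% = HTRA1 with DMSO and 100% = wells lacking HTRA1; inhibitors block probe binding so polarization drops and inhibition rises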). As to conditions: recombinant HTRA1, FP-rhodamine activity-based probe, at 5.96 µM, hits give high values.
A short description of assay [15]: StAR promoter reporter inhibitors, counter-screen for LRH-1 inverse agonist project, cell-based, luminescence, high throughput (AID 651611; in the data active = inhibition above about 28%). The following applies: StAR promoter luciferase reporter counterscreen, at 3.6 µM, hits give high values.
For assay [16], the target named is Nuclear receptor subfamily 5 group A member 2 (Homo sapiens) (UniProt O00482). The experiment in a line: LRH-1 (NR5A2) inverse agonists, retest, confirmation, cell-based, luminescence (AID 651613; in the data active = inhibition above about 42%;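 note: HEK293T cells co-transfected with LRH-1 and StAR promoter luciferase reporter; 0% = vehicle wells and 100% = parental cells lacking receptor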). The following applies: cell-based LRH-1 luciferase reporter, inverse agonism; at 3.6 µM; hits give high values.
Nuclear receptor subfamily 5 group A member 2 (Homo sapiens), sequence (O00482 whole entry, looked up): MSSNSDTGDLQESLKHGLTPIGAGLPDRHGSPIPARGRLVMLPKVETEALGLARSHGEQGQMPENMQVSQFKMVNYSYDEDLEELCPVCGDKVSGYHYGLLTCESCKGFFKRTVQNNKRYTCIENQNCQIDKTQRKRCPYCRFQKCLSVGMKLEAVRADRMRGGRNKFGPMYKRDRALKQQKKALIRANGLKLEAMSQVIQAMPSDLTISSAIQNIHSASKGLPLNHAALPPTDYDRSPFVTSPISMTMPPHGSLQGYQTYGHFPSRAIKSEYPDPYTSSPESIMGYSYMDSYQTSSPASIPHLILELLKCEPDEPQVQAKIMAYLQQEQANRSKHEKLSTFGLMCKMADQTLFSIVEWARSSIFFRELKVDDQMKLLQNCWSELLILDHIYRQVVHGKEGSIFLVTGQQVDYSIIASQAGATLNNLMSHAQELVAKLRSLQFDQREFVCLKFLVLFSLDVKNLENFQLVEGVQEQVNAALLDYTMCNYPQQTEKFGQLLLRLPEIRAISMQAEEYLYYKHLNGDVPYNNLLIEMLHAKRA
Assay [17] concerns the target Steroidogenic factor 1 (Homo sapiens) (UniProt Q13285). The experiment in a line: SF1 (NR5A1) inverse agonists, counter-screen for LRH-1 inverse agonist project, cell-based, luminescence, high throughput (AID 651614; in the data active = inhibition above about 44%;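 note: cells cotransfected with StAR promoter reporter and SF1 expression vector; 0% = vehicle on cells with receptor and 100% = vehicle on cells lacking receptor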). The following applies: cell-based SF1 luciferase reporter, at 3.6 µM, hits give high values.
Assay [18] is described as follows: VP16 transactivation reporter inhibitors, counter-screen for LRH-1 inverse agonist project, cell-based, luminescence, high throughput (AID 651615; in the data active = inhibition above about 33%). The following applies: Gal4-VP16 luciferase reporter cells, at 3.6 µM, hits give high values.

Oxysterols receptor LXR-beta (Homo sapiens), sequence (P55055 whole entry, looked up, the tested form may be a part): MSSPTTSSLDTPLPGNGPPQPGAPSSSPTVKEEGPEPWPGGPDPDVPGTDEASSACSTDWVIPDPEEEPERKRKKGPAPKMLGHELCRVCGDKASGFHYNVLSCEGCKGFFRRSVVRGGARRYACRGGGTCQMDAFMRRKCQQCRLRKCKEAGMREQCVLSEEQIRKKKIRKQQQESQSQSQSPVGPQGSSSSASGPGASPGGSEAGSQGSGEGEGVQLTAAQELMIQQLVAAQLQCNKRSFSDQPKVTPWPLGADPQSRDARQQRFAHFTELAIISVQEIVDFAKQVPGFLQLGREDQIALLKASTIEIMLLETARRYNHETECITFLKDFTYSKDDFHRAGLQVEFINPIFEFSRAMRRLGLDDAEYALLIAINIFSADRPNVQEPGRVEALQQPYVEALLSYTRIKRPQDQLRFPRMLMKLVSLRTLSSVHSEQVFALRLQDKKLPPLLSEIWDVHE
Steroidogenic factor 1 (Homo sapiens), sequence (Q13285 whole entry, looked up, the tested form may be a part): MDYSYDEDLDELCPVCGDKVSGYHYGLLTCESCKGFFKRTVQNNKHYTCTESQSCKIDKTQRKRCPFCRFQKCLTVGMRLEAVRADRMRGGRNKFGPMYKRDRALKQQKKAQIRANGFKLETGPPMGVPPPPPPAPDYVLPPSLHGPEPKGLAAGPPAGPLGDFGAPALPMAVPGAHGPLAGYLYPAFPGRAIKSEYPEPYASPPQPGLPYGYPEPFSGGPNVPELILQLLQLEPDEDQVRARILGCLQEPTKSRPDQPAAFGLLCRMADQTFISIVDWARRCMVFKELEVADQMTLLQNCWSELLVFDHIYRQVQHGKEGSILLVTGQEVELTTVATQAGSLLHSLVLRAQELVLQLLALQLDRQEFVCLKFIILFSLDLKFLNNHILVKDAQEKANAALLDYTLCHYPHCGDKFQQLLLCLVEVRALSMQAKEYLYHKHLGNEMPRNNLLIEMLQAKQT

The term inhibition denotes the relative decrease from the control value, in per cent. Regarding `COc1cc(SC)ccc1C(=O)Nc1cc(C)ccn1`, the inhibition was 8.73% in [1], -35.4% in [2] and -139% in assay [3]. Also, the activation in assay [4] was 1.02%; in [5], 4.37%; in assay [6] it was 17.2% (active); in [7] it was 1.05%.
For the compound `Cc1ccc(NC(=O)CN(C)CC(=O)Nc2cccc(F)c2)cc1[N+](=O)[O-]`, the inhibition in assay [1] is 35.9%; in [2] it was 13% (active); in [3], 19.3% (active); in assay [8], 74.5% (active); in assay [9] it was 86.7% (active); in assay [10], 1.63%. In addition, in assay [11], the inhibition is 51.8% (active).
As for `COc1ccccc1Oc1ccc(S(=O)(=O)Nc2cccnc2)cc1`, the inhibition in assay [1] was 33%; in assay [2], 5.8%; in assay [3], 8.77%; in [8] it was 95.5% (active); in assay [9], 75.8% (active).
Turning to `COc1ccc(Nc2ncc(F)c(N3CCOCC3)n2)cc1`, the inhibition in assay [1] is 3.37%; in [2], -21.5%; in [3], -107%. Besides, the results for the activation in assay [6] and in assay [7] were 16.1% (active) and 1%, respectively.
Consider `Cc1ccc(F)cc1NC(=O)Cc1nn(C)c(=O)c2ccccc12`, for which the inhibition in [12] was 33.5% (active); in assay [13] it was 12.4%; in assay [1], 51.9% (active); in assay [2], 16.1% (active); in assay [3] it was 21.2% (active); in [8], 65.1%. Besides, the inhibition was 61.5% in [9], 9% in assay [10] and 48.1% (active) in assay [11].
For `O=C(Nc1cccc(S(=O)(=O)Nc2ccc(Cl)cc2)c1)c1ccc2c(c1)OCCO2`, the inhibition was 55.6% (active) in assay [1]; 15.4% (active) in assay [2]; 17.7% (active) in [3]; -4.16% in [10]; 42.2% (active) in [11].
Take `c1coc(CNc2ncnc3ccccc23)c1`: the inhibition in assay [1] is 40.4%; in assay [2], 15.2% (active); in [3], 30.5% (active); in [8], 71.1% (active); in assay [9] it was 56.3%; in [10] it was 4.88%. For the same compound, the inhibition in assay [11] was 40.9% (active).
With `c1ccc2[nH]c(-c3nc4ccccc4[nH]3)nc2c1`, the inhibition in assay [12] was 21.3%; in assay [13], 8.39%; in [1], 5.87%; in [2], -30%; in assay [3], -97.2%; in assay [14] it was 58.4% (active). Also, the activation was 1.09% in [4] and 4.57% in assay [5].
Consider `CCCOC(=O)c1[nH]c2c(c1C)C(=O)CC(c1cc(OC)c(OC)c(OC)c1)C2` (centres undefined), for which the inhibition was 61% (active) in [1]; 29% (active) in assay [2]; 25.8% (active) in assay [3]; 73.9% (active) in [8]; 65% in assay [9]; 29% (active) in assay [15]. Besides, the inhibition in [16] was 54.7% (active); in assay [17], 54.1% (active); in assay [18] it was 41% (active); in [10], 6.54%; in assay [11], 49.6% (active).
